In all, about 5,500 compounds went through this assay and about 2,000 (36%) were called active. Not shown: some 18% with an inconclusive outcome. Cut-off read from the data, not from the text of the source: active = normalized growth mostly below about 0.91 (no sharp cut-off); inconclusive = no clear call, values can overlap the other calls; inactive = mostly above about 0.92. Some of the results follow.
Assay: chemical genetic growth profiling, strain panel (AID 1159580);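 note: tested at 20 µM; growth read once vehicle control cultures reached saturation at 30 °C; 1 = growth at the plate median or of vehicle wells; lower values mean less growth of the strain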
Details: S. cerevisiae deletion strains, growth OD
[1] = locus YAL013W, strain DEP1, stronger effect = lower value
[2] = locus YBR229C, strain ROT2, stronger effect = lower value
[3] = locus YDL101C, strain DUN1, stronger effect = lower value
[4] = locus YDL134C, strain PPH21, stronger effect = lower value
[5] = locus YDR150W, strain NUM1, stronger effect = lower value
[6] = locus YEL061C, strain CIN8, stronger effect = lower value
[7] = locus YGR078C, strain PAC10, stronger effect = lower value
[8] = locus YHR030C, strain SLT2, stronger effect = lower value
[9] = locus YHR087W, strain rtc3, stronger effect = lower value
[10] = locus YJR043C, strain POL32, stronger effect = lower value
[11] = locus YJR075W, strain HOC1, stronger effect = lower value
[12] = locus YLR039C, strain RIC1, stronger effect = lower value
[13] = locus YLR058C, strain SHM2 (second series), stronger effect = lower value
[14] = locus YLR085C, strain ARP6, stronger effect = lower value
[15] = locus YLR262C, strain YPT6, stronger effect = lower value
[16] = locus YML094W, strain GIM5, stronger effect = lower value
[17] = locus YMR219W, strain ESC1, stronger effect = lower value
[18] = locus YMR263W, strain SAP30, stronger effect = lower value
[19] = locus YNL153C, strain GIM3, stronger effect = lower value
[20] = locus YNL298W, strain CLA4 (second series), stronger effect = lower value
[21] = locus YNL322C, strain KRE1, stronger effect = lower value
[22] = locus YNR030W, strain Alg12, stronger effect = lower value
[23] = locus YPL055C, strain LGE1, stronger effect = lower value
[24] = locus YPL241C, strain CIN2, stronger effect = lower value
[25] = locus YPR135W, strain CTF4, stronger effect = lower value

Measured: normalized growth

N#Cc1c(Cl)cccc1N1CCC(C(=O)NC(=O)Nc2ccc(Cl)cc2)CC1
inactive: [1] 0.998 | [2] 1.01 | [3] 1 | [4] 1.03 | [5] 1.04 | [6] 1.01 | [7] 1.01 | [8] 1.04 | [9] 1.02 | locus YJL187C, strain SWE1, stronger effect = lower value 1.01 | [10] 1 | [11] 1.05 | [12] 1.01 | [13] 1.03 | [14] 1.07 | [15] 0.998 | [16] 1.04 | [17] 1.02 | [18] 1.01 | locus YMR307W, strain GAS1, stronger effect = lower value 1.03 | [19] 1.01 | [20] 1.02 | [21] 1.01 | [22] 1.03 | [23] 1.1 | [24] 1.01 | [25] 1.04

N#Cc1c(Cl)cccc1N1CCCC1
inactive: [2] 0.935 | [4] 0.98 | [5] 0.85 | [13] 0.952 | [14] 0.791 | [18] 0.915 | locus YNL128W, strain TEP1, stronger effect = lower value 0.922 | [25] 0.769
active: [1] 0.877 | [3] 0.87 | [6] 0.891 | [7] 0.851 | [8] 0.615 | [9] 0.886 | [10] 0.861 | [11] 0.801 | [12] 0.576 | [15] 0.567 | [16] 0.779 | [17] 0.931 | [19] 0.833 | [20] 0.762 | [21] 0.929 | [22] 0.83 | locus YOL006C, strain TOP1, stronger effect = lower value 0.473 | [23] 0.776 | [24] 0.815

Reference: PubChem BioAssay AID1159580 (chemical genetic matrix, 2015)
